In PubChem BioAssay (Tox21):
“And” between values parts separate entries of the source, which are not always exact repeats. Equal values may be shown once. Results filed as inconclusive are left out. Where a structure was tested more than once in an assay, its records may differ in their call. The source made the active and inactive calls. Unless noted, calls follow the shape of the full dose curve.

Legend:
[1] = qHTS assay to identify small molecule agonists of the vitamin D receptor (VDR) signaling pathway - cell viability counter screen (AID 743224; active = well fitted curve in the direction sought with a large enough effect in the repeat runs; an effect the other way counts as inactive or inconclusive; also: nearly all actives have a fitted effect of over 50% in size; also: potency is read from the fitted curve at half-maximal effect)
In short: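 Counter screen for cytotoxicity: VDR-bla cells at 2,000 cells/well, 16 h compound exposure, then CellTiter-Glo luminescence after the beta-lactamase measurement.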

[2] = qHTS assay to identify small molecule antagonists of the vitamin D receptor (VDR) signaling pathway - cell viability counter screen (AID 743225; active = well fitted curve in the direction sought with a large enough effect in the repeat runs; an effect the other way counts as inactive or inconclusive; also: nearly all actives have a fitted effect of over 50% in size; also: potency is read from the fitted curve at half-maximal effect; as to viability change, negative = cytotoxic: % is scaled to controls: 0 for no effect and ±100 for the full control effect)
In short: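 Cells (VDR-UAS-bla HEK 293T) are plated, rested 4 h at 37C, dosed with compound and 3 nM final 1-alpha,25-dihydroxy vitamin D3, and incubated 16 h. Viability is taken from CellTiter-Glo luminescence in the reporter wells.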

[3] = qHTS assay to identify small molecule agonists of the NFkB signaling pathway (AID 1159509; active = well fitted curve in the direction sought with a large enough effect in the signal ratio in the repeat runs, not every such curve was filed as active; the % refers to the signal ratio; also: series mostly up to about 61 µM; % is scaled to controls: 0 for no effect and ±100 for the full control effect)
In short: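 Agonist activity was read as beta-lactamase-driven FRET change (460 and 530 nm emission, 405 nm excitation) following 1.5 hr substrate loading at room temperature. Beforehand, ME-180 NFkB-bla reporter cells were treated with compounds for 5 hr at 37 C.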

[4] = qHTS assay to identify small molecule agonists of the NFkB signaling pathway - cell viability counter screen (AID 1159515); also: series mostly up to about 61 µM; % is scaled to controls: 0 for no effect and ±100 for the full control effect; nearly all actives have a fitted effect of over 55% in size
In short: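 Counter screen run alongside the NFkB-bla agonist assay: ME-180 reporter cells exposed to compounds for 5 hr, then lysed with CellTiter-Glo in the same wells. Luminescence, read after 30 min, reflects viable cells.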

[5] = qHTS assay to identify small molecule agonists of the endoplasmic reticulum stress response signaling pathway (AID 1159516; active = well fitted activation curve with a large enough effect in the signal ratio in the repeat runs, not every such curve was filed as active; the % refers to the signal ratio; also: % is scaled to controls: 0 for no effect and ±100 for the full control effect)
In short: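 For this screen, HeLa cells stably carrying beta-lactamase under the ER stress response element received test compounds, positive controls or DMSO for 5 hr at 37 C; B/G FRET substrate was then added and dual-wavelength emission recorded.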

[6] = qHTS assay to identify small molecule agonists of the endoplasmic reticulum stress response signaling pathway - cell viability counter screen (AID 1159517); also: series mostly up to about 61 µM; % is scaled to controls: 0 for no effect and ±100 for the full control effect; nearly all actives have a fitted effect of over 50% in size
In short: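 In parallel with the ESRE reporter read, cytotoxicity was scored by CellTiter-Glo luminescence (30 min, room temperature) on HeLa ESRE-bla cells dosed for 5 hr.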

[7] = qHTS assay to identify small molecule antagonists of the retinoid-related orphan receptor gamma (ROR-gamma) signaling pathway - cell viability counter screen (AID 1159520; active = well fitted curve in the direction sought with a large enough effect in the repeat runs; an effect the other way counts as inactive or inconclusive; also: nearly all actives have a fitted effect of over 50% in size; also: potency is read from the fitted curve at half-maximal effect)
In short: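 Tet-on ROR gamma CHO cells were given compounds for 2 hr, then doxycycline hyclate at 1 uM final, and incubated 16 hr at 37 C. Viability was measured as ATP content by CellTiter-Glo luminescence.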

[8] = molecular target: Nuclear receptor ROR-gamma (Homo sapiens) (UniProt P51449); assay: qHTS assay to identify small molecule antagonists of the retinoid-related orphan receptor gamma (ROR-gamma) signaling pathway (AID 1159521; active = well fitted curve in the direction sought with a large enough effect in the repeat runs; an effect the other way counts as inactive or inconclusive)
In short: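 RORγ antagonism is scored from reduced reporter luminescence in Tet-on CHO cells. Induction used 1 uM final doxycycline hyclate for 16 h at 37 C, following a 2 h compound exposure.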

[9] = qHTS assay to identify small molecule agonists of the AP-1 signaling pathway - cell viability counter screen (AID 1159525); also: nearly all actives have a fitted effect of over 55% in size; also: potency is read from the fitted curve at half-maximal effect
In short: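 Same-well cytotoxicity counter screen of the Tox21 10K library in ME-180 cells. The readout is ATP-dependent luminescence after 5 h compound treatment. Data are normalised to DMSO and tetra n-octyl ammonium bromide controls.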

[10] = qHTS assay to identify small molecule agonists of the AP-1 signaling pathway (AID 1159526); also: % is scaled to controls: 0 for no effect and ±100 for the full control effect

CCC(=O)OC1(c2ccccc2)CCN(C)CC1
inactive: Potency [1] | Potency [2] | outcome [3] | outcome [4] | outcome [5] | Potency [6] | Potency [7] | Potency [8] | Potency [9] | outcome [10]

COC(=O)[C@@H](N)CCCN/C(N)=N/[N+](=O)[O-]
inactive: Potency [1] | Potency [2] | outcome [3] | outcome [4] | outcome [5] | Potency [6] | Potency [7] | Potency [8] | Potency [9] | outcome [10]

Nc1c(Cl)c(F)nc(OCC(=O)O)c1Cl
inactive: Potency [1] | Potency [2] | outcome [3] | outcome [4] | outcome [5] | Potency [6] | Potency [7] | Potency [8] | Potency [9] | outcome [10]

C=C1C[C@@H]2[C@H](CC[C@]3(C)C(=O)CC[C@@H]23)[C@@]2(C)C=CC(=O)C=C12
inactive: Potency [1] | Potency [2] | outcome [3] | outcome [4] | outcome [5] | Potency [6] | Potency [7] | Potency [8] | Potency [9] | outcome [10]

CC(C)(N)Cc1ccccc1Cl
inactive: Potency [1] | Potency [2] | outcome [3] | outcome [4] | outcome [5] | Potency [6] | Potency [7] | Potency [8] | Potency [9] | outcome [10]

O=P(O)(O)c1ccccc1
inactive: Potency [1] | Potency [2] | outcome [3] | outcome [4] | outcome [5] | Potency [6] | Potency [7] | Potency [8] | Potency [9] | outcome [10]

CCCCS(=O)(=O)Cl
inactive: Potency [1] | Potency [2] | outcome [3] | outcome [4] | outcome [5] | Potency [6] | Potency [7] | Potency [8] | Potency [9] | outcome [10]

CC#Cc1cc(C)nc(Nc2ccccc2)n1
inactive: Potency [1] | Potency [2] | outcome [3] | outcome [4] | outcome [5] | Potency [6] | Potency [7] | Potency [8] | Potency [9] | outcome [10]

[O-][Br+2]([O-])O
inactive: Potency [1] | Potency [2] | outcome [3] | outcome [4] | outcome [5] | Potency [6] | Potency [7] | Potency [8] | Potency [9] | outcome [10]

O=C(O)C(Br)(Br)Br
inactive: Potency [1] | Potency [2] | outcome [3] | outcome [4] | outcome [5] | Potency [6] | Potency [7] | Potency [8] | Potency [9] | outcome [10]

CCCCCCCC(=O)Cl
inactive: Potency [1] | Potency [2] | outcome [3] | outcome [4] | outcome [5] | Potency [6] | Potency [7] | Potency [8] | Potency [9] | outcome [10]

CNC(=O)Oc1cc(C)c(N(C)C)c(C)c1
inactive: Potency [1] | Potency [2] | outcome [3] | outcome [4] | outcome [5] | Potency [6] | Potency [7] | Potency [8] | Potency [9] | outcome [10]

COc1ccc(C=O)cc1O
inactive: Potency [1] | Potency [2] | outcome [3] | outcome [4] | outcome [5] | Potency [6] | Potency [7] | Potency [8] | Potency [9] | outcome [10]

CC(O)CCl (stereo unspecified)
inactive: Potency [1] | Potency [2] | outcome [3] | outcome [4] | outcome [5] | Potency [6] | Potency [7] | Potency [8] | Potency [9] | outcome [10]

CC(C)[C@]12CC(=O)[C@H](C)[C@H]1C2
inactive: Potency [1] | Potency [2] | outcome [3] | outcome [4] | outcome [5] | Potency [6] | Potency [7] | Potency [8] | Potency [9] | outcome [10]

O=P(O)(O)CN(CP(=O)(O)O)CP(=O)(O)O
inactive: Potency [1] | Potency [2] | outcome [3] | outcome [4] | outcome [5] | Potency [6] | Potency [7] | Potency [8] | Potency [9] | outcome [10]

NNC(N)=O
inactive: Potency [1] | Potency [2] | outcome [3] | outcome [4] | outcome [5] | Potency [6] | Potency [7] | Potency [8] | Potency [9] | outcome [10]

CC(=O)OCC1=C(C(=O)O)N2C(=O)[C@@H](N)[C@H]2SC1
inactive: Potency [1] | Potency [2] | outcome [3] | outcome [4] | outcome [5] | Potency [6] | activity, negative = cytotoxicity [7] 5.7% [at 19 µM] | activity change, negative = inhibition [8] 30.2% [at 19 µM] | viability change, negative = cytotoxic [9] -1.2% [at 15.8 µM] | activation [10] 4.04% [at 15.8 µM]

CCC(C)C(C)(COC(N)=O)COC(N)=O (stereo unspecified)
inactive: Potency [1] | Potency [2] | outcome [3] | outcome [4] | outcome [5] | Potency [6] | Potency [7] | Potency [8] | Potency [9] | outcome [10]

NNCc1ccccc1
inactive: Potency [1] | Potency [2] | outcome [3] | outcome [4] | outcome [5] | Potency [6] | Potency [7] | Potency [8] | Potency [9] | outcome [10]

CCCCCCC(=O)CCCCCC/C=C/C[C@@H](O)[C@H](O)[C@@](N)(CO)C(=O)O
inactive: Potency [2] | outcome [3] | outcome [4] | outcome [5] | Potency [6] | activity, negative = cytotoxicity [7] 4.11% [at 19 µM] | activity change, negative = inhibition [8] -12.3% [at 19 µM] | viability change, negative = cytotoxic [9] -3.45% [at 15.8 µM] | activation [10] -2.3% [at 15.8 µM]

C=C(C)[C@H]1CN[C@H](C(=O)O)[C@H]1CC(=O)O
inactive: Potency [2] | outcome [3] | outcome [4] | outcome [5] | Potency [6] | Potency [7] | Potency [8] | Potency [9] | outcome [10]

CC(C)C(C)(N)C#N (stereo unspecified)
inactive: Potency [2] | outcome [3] | outcome [4] | outcome [5] | Potency [6] | Potency [7] | Potency [8] | Potency [9] | outcome [10]

CC(C)c1ccc(O)cc1
inactive: Potency [1] | outcome [3] | outcome [4] | outcome [5] | Potency [6] | Potency [8] | Potency [9] | outcome [10]

Cc1ccc2c(c1)C1CN(C)CCC1N2 (stereo unspecified)
inactive: Potency [2] | outcome [3] | outcome [4] | outcome [5] | Potency [6] | activity, negative = cytotoxicity [7] 3.75% [at 19 µM] | activity change, negative = inhibition [8] 3.88% [at 19 µM] | viability change, negative = cytotoxic [9] 5.2% [at 15.8 µM] | activation [10] 8.05% [at 15.8 µM]

BrCC1CO1 (stereo unspecified)
inactive: Potency [1] | Potency [2] | outcome [3] | outcome [4] | outcome [5] | Potency [6] | Potency [7] | Potency [8] | Potency [9] | outcome [10]

CCC(CC)(CNC(=O)CCCO)c1cccc(OC)c1
inactive: Potency [2] | outcome [3] | outcome [4] | outcome [5] | Potency [6] | Potency [7] | Potency [8] | Potency [9] | outcome [10]

CC(C)(C1CCC(O)CC1)C1CCC(O)CC1 (stereo unspecified)
inactive: Potency [2] | outcome [3] | outcome [4] | outcome [5] | Potency [6] | Potency [7] | Potency [8] | Potency [9] | outcome [10]

O=C(Cl)C(Cl)Cl
inactive: Potency [2] | outcome [3] | outcome [4] | outcome [5] | Potency [6] | Potency [7] | Potency [8] | Potency [9] | outcome [10]

COC[C@@H](NC(C)=O)C(=O)NCc1ccccc1
inactive: Potency [2] | outcome [3] | outcome [4] | outcome [5] | Potency [6] | Potency [7] | Potency [8] | Potency [9] | outcome [10]

CN=CNc1ccc(C)cc1C
inactive: Potency [2] | outcome [3] | outcome [4] | outcome [5] | Potency [6] | Potency [7] | Potency [8] | Potency [9] | outcome [10]

ClCCCCCCCl
inactive: Potency [2] | outcome [3] | outcome [4] | outcome [5] | Potency [6] | Potency [7] | Potency [8] | Potency [9] | outcome [10]

ClCCCCl
inactive: Potency [1] | Potency [2] | outcome [3] | outcome [4] | outcome [5] | Potency [6] | Potency [7] | Potency [8] | Potency [9] | outcome [10]

COP(=O)(O)OC
inactive: Potency [2] | outcome [3] | outcome [4] | outcome [5] | Potency [6] | Potency [7] | Potency [8] | Potency [9] | outcome [10]

CCN(CCO)CCO
inactive: Potency [2] | outcome [3] | outcome [4] | outcome [5] | Potency [6] | Potency [7] | Potency [8] | Potency [9] | outcome [10]

CCCN1CCC[C@@H]2Cc3[nH]ncc3C[C@H]21
inactive: Potency [2] | outcome [3] | outcome [4] | outcome [5] | Potency [6] | Potency [7] | Potency [8] | Potency [9] | outcome [10]

O=C1C2CC=CCC2C(=O)N1SC(Cl)(Cl)Cl (stereo unspecified)
inactive and 48.2 µM (active): Potency [9]
inactive and 6.81 µM (active): Potency [1]
inactive: outcome [3] | outcome [4] | outcome [5] | Potency [6]
inactive and 21.5 µM (active): Potency [2]
inactive and 1.9 µM (active): Potency [7]

O=C/C=C/c1ccco1
inactive: Potency [2] | outcome [3] | outcome [4] | outcome [5] | Potency [6] | Potency [7] | Potency [8] | Potency [9] | outcome [10]

CS(=O)(=O)c1ccc(C(=O)C2C(=O)CCCC2=O)c(Cl)c1COCC(F)(F)F
inactive: Potency [2] | outcome [3] | outcome [4] | outcome [5] | Potency [6] | Potency [7] | Potency [8] | Potency [9] | outcome [10]

CN(C)CCc1c[nH]c2cccc(OP(=O)(O)O)c12
inactive: Potency [2] | outcome [3] | outcome [4] | outcome [5] | Potency [6] | Potency [7] | Potency [8] | Potency [9] | outcome [10]

C=C(Cl)CSC(=S)N(CC)CC
inactive: Potency [2] | outcome [3] | outcome [4] | outcome [5] | Potency [6] | Potency [7] | Potency [8] | Potency [9] | outcome [10]

CCCOC(=O)c1cncn1C(C)c1ccccc1 (stereo unspecified)
inactive: Potency [2] | outcome [3] | outcome [4] | outcome [5] | Potency [6] | Potency [7] | Potency [8] | Potency [9] | outcome [10]

O=C(NC(=O)c1c(F)cccc1F)Nc1cc(Cl)c(F)c(Cl)c1F
inactive: Potency [1] | outcome [3] | outcome [4] | outcome [5] | Potency [6] | Potency [8] | Potency [9] | outcome [10]
